The list is not random: actives were taken first. Their share in the collection is about 2.4%.
ANO1 activ: TMEM16A chloride channel activators or potentiators, primary screen, cell-based, HTS. Anoctamin-1 (Mus musculus), Q8BHY3. HEK293 TMEM16A/YFP-H148Q/I152L, iodide quench fluorescence; hits give low values. B-score at 10 µM. 340,000 compounds, 0.3% hits;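 active = fluorescence-ratio B-score plate-corrected deviation score at least 3 library SD below zero, with starting fluorescence score within 5 deviations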;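 note: channel opened by trigger with iodide after compound preincubation; score built on the fluorescence ratio of max minus min over baseline; more negative score means more quench and so TMEM16A activation or potentiation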
Target sequence (Q8BHY3 whole entry, looked up): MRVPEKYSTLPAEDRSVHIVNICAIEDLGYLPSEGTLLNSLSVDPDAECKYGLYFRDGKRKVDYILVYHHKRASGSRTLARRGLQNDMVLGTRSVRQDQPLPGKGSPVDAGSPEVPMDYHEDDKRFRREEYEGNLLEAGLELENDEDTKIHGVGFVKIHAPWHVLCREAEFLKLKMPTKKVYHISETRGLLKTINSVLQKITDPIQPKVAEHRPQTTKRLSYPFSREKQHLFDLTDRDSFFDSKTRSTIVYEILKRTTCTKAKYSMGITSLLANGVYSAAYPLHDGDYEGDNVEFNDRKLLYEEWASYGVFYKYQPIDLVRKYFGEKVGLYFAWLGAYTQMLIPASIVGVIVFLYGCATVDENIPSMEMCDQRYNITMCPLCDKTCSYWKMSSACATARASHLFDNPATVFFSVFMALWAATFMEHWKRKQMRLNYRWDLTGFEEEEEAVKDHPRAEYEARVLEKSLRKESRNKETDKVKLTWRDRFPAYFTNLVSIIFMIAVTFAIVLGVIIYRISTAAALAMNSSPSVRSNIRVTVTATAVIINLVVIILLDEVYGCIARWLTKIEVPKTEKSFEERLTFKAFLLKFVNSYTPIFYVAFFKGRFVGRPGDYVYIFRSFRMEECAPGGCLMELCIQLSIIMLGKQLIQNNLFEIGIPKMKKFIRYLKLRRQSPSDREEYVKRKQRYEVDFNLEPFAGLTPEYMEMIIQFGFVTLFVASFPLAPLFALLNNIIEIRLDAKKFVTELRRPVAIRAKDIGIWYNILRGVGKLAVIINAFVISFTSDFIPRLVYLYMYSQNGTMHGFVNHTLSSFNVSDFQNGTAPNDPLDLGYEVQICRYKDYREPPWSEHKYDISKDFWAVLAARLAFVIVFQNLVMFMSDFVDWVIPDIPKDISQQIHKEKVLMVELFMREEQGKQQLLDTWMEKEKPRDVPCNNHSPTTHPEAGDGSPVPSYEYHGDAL
Cardiac RTF inh: cardiac RTF calcium sensitivity inhibitors, primary screen, biochemical, IANBD-TnC fluorescence, EC70 calcium | Troponin I, cardiac muscle (Homo sapiens) + Troponin T, cardiac muscle (Homo sapiens) + … | IANBD-labeled cardiac RTF, Ca2+ fluorescence | inhibition, % at 7.15 µM | 340,000 compounds, 0.12% hits | AID 493244, 2011;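 active = inhibition above the mean inhibition of all tested compounds plus 3 SD, cut at about 17% in these data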;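 note: assay run at fixed EC70 calcium of 1.6 mM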
RTF Ca sens act: cardiac RTF calcium sensitivity activators, primary screen, biochemical, IANBD-TnC fluorescence, EC20 calcium | activation, % at 7.2 µM | IANBD-labeled TnC RTF fluorescence at EC20 calcium; 0% EC20 calcium, 100% full calcium | Troponin I, cardiac muscle (Homo sapiens) + Troponin T, cardiac muscle (Homo sapiens) + … | 340,000 compounds, 0.24% hits;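 active = activation above the mean over all tested compounds plus 3 SD, cut at about 30% in these data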;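 note: rise in fluorescence read as greater calcium sensitivity of cardiac thin filaments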
CRFBP-R2 agonist: agonists of CRF-BP/CRF-R2 complex, primary screen, cell-based, HEK293, calcium dye fluorescence, uHTS | 350,000 compounds, 0.46% hits | activation, % at 13.2 µM | AID 588473, 2011 | calcium dye fluorescence (FLIPR); percent of saturating CRF peptide response;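 active = activation of at least 50%, plus an integration ratio under a set limit after plate pattern correction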;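 note: plate controls were neutral control wells without compound for no effect and CRF at EC100 for full effect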
ANO1 block: TMEM16A chloride channel inhibitors, primary screen, cell-based, HTS; normalized B-score (activity score, 25-100; higher = stronger inhibition) at 10 µM; Anoctamin-1 (Mus musculus), Q8BHY3; HEK293 TMEM16A/YFP iodide influx fluorescence, ionomycin; 310,000 compounds, 1.2% hits;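 active = ratio plate-corrected score three or more library SD toward inhibition, starting fluorescence score within five deviations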;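 note: score derived from kinetic fluorescence span divided by baseline fluorescence per well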
CRFBP-R2 block: antagonists of CRF-BP/CRF-R2 complex, primary screen, cell-based, HEK293, calcium dye fluorescence, uHTS. inhibition, % at 11.8 µM. CRF-induced calcium fluorescence. 350,000 compounds, 0.59% hits;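 active = inhibition of the ligand-induced calcium signal above about 50% at the single tested concentration, limit read from the data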
* marks the source's active call; other numbers are inactive results; i = inactive; / = not tested or not shown.

SMILES | ANO1 activ | Cardiac RTF inh | RTF Ca sens act | CRFBP-R2 agonist | ANO1 block | CRFBP-R2 block
O=C(C[n+]1ccc2ccccc2c1)c1cccc2ccccc12 | i | -13 | 0 | 0 | i | 2
COc1cccc(NC(=O)c2cnc(SCC(=O)NCc3ccc4c(c3)OCO4)n(C)c2=O)c1 | i | -4 | -1 | 1 | i | 15
CSc1nc2sc3c(c2c(=O)n1C)CCCC3 | i | -2 | -5 | 0 | i | -29
O=C(Cc1cn(Cc2cccc(Cl)c2)c2ccccc12)N1CCCCCC1 | i | 9 | 2 | -1 | 25* | 13
O=C(O)c1ccc(-c2ccc(/C=N/Nc3ccc([N+](=O)[O-])cc3)o2)cc1 | i | -57 | 15 | 155* | i | -121
Cc1cc(C)nc(SCC(=O)Nc2ccnc3ccccc23)n1 | i | -1 | 0 | 1 | i | -1
O=C(OCc1ccc2c(c1)OCO2)c1ccc(S(=O)(=O)N2CCCC2)cc1 | i | -9 | -7 | 1 | i | 114*
COc1ccc(N(C)S(=O)(=O)c2ccc3c(c2)oc(=O)n3C)cc1 | i | 2 | -1 | 0 | i | 20
Cc1cc(-c2ccccc2C(=O)O)on1 | i | -5 | 14 | 0 | i | 17
CCCOc1ccc(/C=N/NC(=O)CN2CCCCC2)cc1 | i | -9 | -3 | 0 | i | -2
CC(C)CN(CCCNC(=O)CN1C(=O)COc2ccc(S(=O)(=O)N3CCCC3)cc21)CC(C)C | i | -2 | 0 | 2 | i | 10
CCC(C(=O)Nc1cccc(C(F)(F)F)c1)c1ccccc1 (stereo not drawn) | -6.6* | -11 | -2 | 1 | i | 7
CCN1N=C(c2cc(Cl)sc2Cl)CSC1=O | i | -7 | 0 | -2 | i | -22
CCSc1cc(C)nc2ncnn12 | -19* | -7 | 6 | 0 | i | 10
Cc1cc(C(=O)NNC(=O)c2ccc(Cl)cc2Cl)c(C)o1 | i | -1 | -1 | 0 | i | -4
O=C(O)C1=C[C@@H](c2ccccc2)C[C@@H](OCc2ccc(CO)cc2)O1 | -13* | 5 | -4 | -1 | i | 2
CCc1ccc(NC(=S)N2CCC(NC(=O)c3ccccc3)CC2)cc1 | i | -1 | 2 | 0 | i | 8
Cc1ccc(Oc2ccc(C(=O)NCc3ccncc3)cc2)cc1 | i | -16 | -3 | 2 | / | 79*
CN(C(=O)CSc1nnc(-c2c[nH]c3ccccc23)n1C1CC1)C1CCS(=O)(=O)C1 (stereo not drawn) | i | -1 | 6 | 0 | / | 4
CCCC(=O)NC(Nc1ccccc1F)C(Cl)(Cl)Cl (stereo not drawn) | / | / | / | / | 100* | /
CCOC(=O)C1CCN(C(=O)c2ccc3c(c2)NC(=O)/C(=C\c2ccc(C)cc2)S3)CC1 | i | -7 | 5 | -1 | i | 2
CCCCCCCSc1nnc(-c2ccccc2N)c(=O)[nH]1 | i | -12 | 6 | 1 | i | 3
COc1ccc(NC(=O)c2ccccc2Oc2ccccc2)cc1 | i | -2 | -4 | -2 | i | 7
CN(Cc1cccc(F)c1)C(=O)c1ccc(S(=O)(=O)N2CCOCC2)cc1 | i | -7 | -1 | -3 | / | 20
Cc1ccc(C2(C)CC(C)(C)N(C(=O)CSc3nnc(C)s3)c3ccccc32)cc1 (stereo not drawn) | i | -5 | -9 | -2 | i | 115*
SMILES | ANO1 activ | Cardiac RTF inh | RTF Ca sens act | CRFBP-R2 agonist | ANO1 block | CRFBP-R2 block
O=C(NC1CC1)c1cccc(S(=O)(=O)Nc2ccccc2F)c1 | -4.9* | -6 | 3 | 0 | i | 0
CN(C)c1ccc(C=NN2C(=O)CSC2=S)c(Cl)c1 | / | / | / | 50* | / | 40
O=C(Nc1ccccc1O)c1ccc(C(=O)c2ccccc2)o1 | i | -6 | 2 | -5 | i | -21
O=C(c1ccc([N+](=O)[O-])cc1)N(Cc1ccc(Cl)cc1)N1C(=O)CCCC1=O | i | 1 | -2 | 157* | i | -42
CCOc1ccccc1N1Cc2cc(C)c(C)cc2C1 | i | -2 | -4 | -3 | i | 42
COc1ccc(-n2c(=O)c(CCC(=O)N3CCN(c4cccc(OC)c4)CC3)nc3ccccc32)cc1 | / | / | / | 2 | / | 13
CCc1ccccc1NC(=O)NC(C)c1ccc2c(c1)OCO2 (stereo not drawn) | i | 0 | 5 | -3 | i | 61*
COc1ccccc1N1CCN(C(=O)c2ccc3[nH]c4c(c3c2)CC(C)CC4)CC1 (stereo not drawn) | i | 9 | -6 | -1 | i | -32
COc1ccc2c(c1)OC[C@H]1[C@H]2N2C(=O)c3cc(OC)c(OC)cc3NC(=O)[C@@]2(C)[C@H]1c1ccccc1 | i | 7 | -4 | 8 | i | 65*
Cc1ncc(CN2CCN(CCc3ccccc3)C(CCO)C2)s1 (stereo not drawn) | i | 10 | 9 | -2 | i | 10
COc1ccccc1NC(=O)/C(C#N)=C/c1cc([N+](=O)[O-])ccc1N1CCCC1 | i | -3 | 7 | 92* | i | -43
COc1ccccc1N1C(=O)c2cccc3c(N(C)CCO)ccc(c23)C1=O | i | -63 | 52* | 111* | i | -104
Cc1ccc(S(=O)(=O)NN=Cc2c(O)ccc3ccccc23)cc1 | / | / | / | -1 | / | 56*
CN1C(=O)/C(=C/c2ccccc2F)Sc2ccc(C(=O)N3CCCC3)cc21 | i | -9 | -3 | 0 | 25* | -2
CC1Cc2nc(SCC(=O)Nc3ccc4c(c3)OCO4)n(CCc3ccccc3)c(=O)c2S1 (stereo not drawn) | -5.2* | -2 | 2 | -2 | i | 42
Cn1cccc1/C=C1\CCC/C(=C\c2cccn2C)C1=O | i | -310 | 181* | 155* | i | -185
CCCN(CCC)S(=O)(=O)c1ccc(C(=O)Nc2nnc(-c3cc(OC)cc(OC)c3)o2)cc1 | i | -4 | 0 | 1 | 100* | 2
Cc1ccc(Cn2c(C3CCCN3c3nc(-c4ccc(F)cc4)cs3)nc3cc(C(F)(F)F)ccc32)cc1 (stereo not drawn) | -9.5* | -2 | -2 | -1 | i | 9
Cc1nn(C(=O)c2ccco2)c(C)c1Sc1ccc(Cl)cc1 | i | -7 | 6 | 1 | i | -21

Screening results from PubChem.
